Compound activity as filed in PubChem.
IMPase inh – membrane-permeable compound that blocks inositol monophosphatase; P97697; CHO-M1 cells, IP1 accumulation, HTRF TR-FRET ratio; inhibition (IP1 accumulation), % at 46.1 µM; 120,000 tested, under 10 active; AID 901; active = well fitted curve in the direction sought with a large enough effect in the signal ratio, not every such curve was filed as active; inconclusive = small, poorly fitted or top-dose-only effect, or a change in a side signal; inactive = no such curve, though single readings can be large or run the other way; the % refers to the signal ratio;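 also: cells stimulated with carbachol in lithium chloride buffer; plate controls were DMSO basal wells for no effect and reference inhibitor wells for full effect; higher means more IMPase inhibition seen as more IP1 and lower FRET ratio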
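CHO-M1 cells (CHO stably expressing M1 receptor), compound up to 46 uM final, stimulated with carbachol (50 uM as added) in buffer with 50mM LiCl, pH 7.4, 30 min at 37C. Cytosolic IP1 read by TR-FRET; AC50 from Hill fits.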
HPGD inh – blocks human HPGD enzyme activity | P15428 | 150,000 tested, 4.3% active | purified HPGD, NADH fluorescence kinetic, PGE2 substrate | Potency, µM, for the others: at the top dose activity change, negative = inhibition, usual class: inhibitors; also: potency is read from the fitted curve at half-maximal effect
Target sequence (P15428 whole entry, looked up): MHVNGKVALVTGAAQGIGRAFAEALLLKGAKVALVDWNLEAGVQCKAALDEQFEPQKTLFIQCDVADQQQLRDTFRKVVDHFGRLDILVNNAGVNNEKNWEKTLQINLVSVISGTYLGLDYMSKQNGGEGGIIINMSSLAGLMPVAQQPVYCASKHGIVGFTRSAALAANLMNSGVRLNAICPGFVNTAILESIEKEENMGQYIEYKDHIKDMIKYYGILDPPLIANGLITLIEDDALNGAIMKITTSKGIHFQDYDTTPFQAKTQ
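NADH formation kinetics: reaction with 30 uM PGE2 and 1 mM NAD+ (final), 20 nM enzyme, Tris-HCl pH 8 with Tween 20, after 15 min compound preincubation at room temperature. Fluorescence change, last versus first of five reads.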
LMNA splice mod – changes lamin A minigene splicing in HeLa cells; HeLa LMNA splicing GFP/RFP minigene ratio, 48 h; Potency, µM (highest dose often 46.1 µM), inactives show at the top dose ratio change, negative = inhibition, usual class: inhibitors; 200,000 tested, 0.01% active; active = well fitted inhibition curve with a large enough effect in the signal ratio, with a control signal flat, not every such curve was filed as active; inconclusive = small, poorly fitted or top-dose-only effect, or effect the other way, or a change in a side signal; the % refers to the signal ratio; also: potency is read from the fitted curve at half-maximal effect
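S3 HeLa cells stably expressing lamin A-EGFP splicing minigene plus DsRed2, 600 cells/well, 48 h compound exposure at 37C. Laser-scanning cytometry; analysed as GFP (500-530 nm)/RFP (575-640 nm) total intensity ratio; 0.5% DMSO vehicle.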
KinaseGlo FLuc – Kinase-Glo luciferase inhibition (counter-screen); Kinase-Glo luciferase, ATP luminescence, 8 min; Potency, µM (highest dose often 38.3 µM), without a hit: at the top dose activity change, negative = inhibition, usual class: inhibitors; 200,000 tested, 0.28% active; AID 1379; active = well fitted inhibition curve with a large enough effect; inconclusive = small, poorly fitted or top-dose-only effect; also: potency is read from the fitted curve at half-maximal effect; nearly all actives have a fitted effect of over 60% in size
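Substrate mix (final 50 mM imidazole pH 7.2, 50 mM KCl, 7 mM MgCl2, 10 uM ATP, 0.01% Tween 20, 0.05% BSA) plus pin-tool compound, then Kinase-Glo detection mix; 8 min ambient, luminescence read.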
ALDH1A1 block – blocks purified human ALDH1A1 activity. AID 1030. 220,000 tested, 7.3% active. P00352. Purified ALDH1A1, NADH fluorescence, propionaldehyde substrate. Potency, µM (highest dose often 75.3 µM), without a hit: at the top dose activity, negative = inhibition, usual class: inhibitors;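 also: potency is read from the fitted curve at half-maximal effect; plate controls were no enzyme wells and a reference inhibitor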
Target sequence (P00352 whole entry, looked up): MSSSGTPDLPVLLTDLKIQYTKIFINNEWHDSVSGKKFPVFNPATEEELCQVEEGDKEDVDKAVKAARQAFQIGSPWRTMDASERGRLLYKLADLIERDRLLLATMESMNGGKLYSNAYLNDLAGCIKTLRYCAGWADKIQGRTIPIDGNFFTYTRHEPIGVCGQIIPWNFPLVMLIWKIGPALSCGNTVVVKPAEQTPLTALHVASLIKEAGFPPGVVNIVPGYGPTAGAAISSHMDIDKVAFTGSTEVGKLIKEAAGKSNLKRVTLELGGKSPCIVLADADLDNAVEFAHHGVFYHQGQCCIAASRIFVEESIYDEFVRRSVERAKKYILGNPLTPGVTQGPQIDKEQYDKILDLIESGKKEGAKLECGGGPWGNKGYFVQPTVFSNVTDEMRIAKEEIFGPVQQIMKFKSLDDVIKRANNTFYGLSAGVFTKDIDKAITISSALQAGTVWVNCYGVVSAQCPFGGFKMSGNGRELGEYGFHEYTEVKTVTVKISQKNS
PNC assembly inh – blocks assembly of the perinucleolar compartment; PC3M PTB-GFP, PNC prevalence imaging, 16 h; hits give low values; activity change (PNC), negative = inhibition, % at 10 µM; 140,000 tested, 3.1% active; AID 2417;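 active = readout at or below -70, meaning at least 70% loss of cells showing the perinucleolar compartment, a nuclear body marking cancer cells; inconclusive = readout between -30 and a set limit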;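 also: plate controls were DMSO wells for no effect and camptothecin positive control wells for full effect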
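Read-out is percentage of cells bearing a perinucleolar compartment, from automated 20x imaging of fixed, Hoechst-stained PC3M PTB-GFP cells. Cells were seeded 4 h, then exposed 16 h to compound (23 nl of library stock) in duplicate plates.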
Active calls of the source: *; ? = inconclusive; . = no result given; [ ] = another dose, or the depositor's remark. In the library only some 10% were active in any assay of this set; here they are far more common. Unless noted, calls follow the shape of the dose curve; as a rule, active = well fitted inhibition curve with a large enough effect (not every such curve was filed as active); inconclusive = small, poorly fitted or top-dose-only effect, or another doubt; inactive = no such curve, though single readings can be large or run the other way. Unless noted, % is scaled to controls: 0 for no effect and ±100 for the full control effect.

SMILES	IMPase inh	HPGD inh	LMNA splice mod	KinaseGlo FLuc	ALDH1A1 block	PNC assembly inh
NCCOc1ccc(C23CC4CC(CC(C4)C2)C3)cc1	.	.	?	0%	22µM*	.
CCCOC(=O)c1ccc(Oc2cn[nH]c2-c2ccc(OCC)cc2O)cc1	10	-18%	-9%	-11%	-1%	-117*
Cc1ccc(S(=O)(=O)N2C(=O)C(c3ccccc3)SC2=Nc2ccccc2)cc1 (stereo not given)	3	10µM*	4%	-1%	8.9µM*	22
N/C(=N\OC(=O)c1cc(Br)ccc1Cl)c1ccccn1	.	.	-1%[46 µM]	-4%	-15%	.
CC(=O)C1C(=O)C=C(c2cccs2)CC1c1ccccc1 (stereo not given)	.	.	9%[9.22 µM]	0%	?	.
CCC1CN(C(=O)N2CCC(C(=O)N3CCN(c4ccccc4)CC3)CC2)c2ccccc2O1 (stereo not given)	.	.	-5%[46 µM]	.	.	.
CCOc1cccc(CNc2ccc(O)cc2)c1OCc1ccc(Cl)cc1Cl	12	-7%	?	-3%	22µM*	9
CCc1cc[n+](C2=C([O-])c3ccccc3C(=O)/C2=N\S(=O)(=O)c2cccs2)cc1	.	-10%	?	0%	?	?
CC1=CC(C)C(C(=O)O)C(C(=O)O)C1 (stereo not given)	-9	-9%	?	4%	?	-81*
COc1ccc(S(=O)(=O)NC(CC(=O)NC2CCCC2)c2ccco2)cc1 (stereo not given)	2	-13%	4%	5%	?	50
Cc1oc(-c2ccc(Cl)cc2)cc1-c1nn2c(-c3ccoc3C)nnc2s1	2	25µM*	12%	-4%	20µM*	48
CCOC(=O)C1=C(c2ccccc2)NC(=S)NC1c1cc([N+](=O)[O-])ccc1OC (stereo not given)	1	-7%	1%	2%	4µM*	-8
O=C(/C=C/c1c(F)cccc1Cl)Nc1ncccn1	.	?	-14%	-9%	7%	-10
COC(=O)c1ccccc1NC(=S)NC(=O)c1cccc2ccccc12	5	-24%	4%	-3%	10µM*	-1
CC1=CC(C)(C)N(S(=O)(=O)c2ccc(C)cc2)c2ccc(C)cc21	-1	-5%	-8%	2%	0%	-90*
CC(Oc1ccccc1)C(=O)Nc1nc2c(s1)C(=O)CC(C)(C)C2 (stereo not given)	3	-24%	18%	-5%	14µM*	?
COc1ccc(CCNc2ccc(C(=O)O)cc2[N+](=O)[O-])cc1OC	.	.	1%[9.22 µM]	-3%	-1%	.
COc1ccc(-c2cc(C(C)=O)c(C)n2CCC(=O)Nc2ccc(C(F)(F)F)cc2)cc1	.	.	-11%[46 µM]	.	.	.
CCCN1CCN(c2ncnc3c2nnn3Cc2ccccc2)CC1	7	25µM*	-15%	-4%	10µM*	4
CC(=O)Nc1ccc(S(=O)(=O)NCc2csc(C)n2)cc1	0	0%	-4%	4%	-7%	71
O=C(N/N=C/C=C\c1ccccc1[N+](=O)[O-])c1ccccn1	.	-25%	-6%	-2%	-13%	34
CC(C)CC(C(=O)NC1CCCC1)N(Cc1cccs1)C(=O)c1snc(C(N)=O)c1N (stereo not given)	-9	?	0%	-2%	8%	-7
C[C@H]1Cc2c(COc3ccccc3)nc3c(c2CO1)CN(C(=O)C1CCCCC1)CC3	.	-5%	3%[9.22 µM]	-1%[7.66 µM]	-6%[13.5 µM]	.
Clc1cc2c(c(Cn3cnc4ccccc43)c1)OCOC2	-9	-9%	-20%	2%	-1%	-100*
NC(=O)C1C(c2ccccc2)=C1c1ccccc1	8	1%	?	2%	14%	-127*
SMILES	IMPase inh	HPGD inh	LMNA splice mod	KinaseGlo FLuc	ALDH1A1 block	PNC assembly inh
O=C(CCC1N=C2c3ccccc3N=C(SCc3cccc(F)c3)N2C1=O)NCCc1ccccc1 (stereo not given)	.	.	24%[46 µM]	.	.	.
CCn1c(SCC(=O)N=Nc2c(O)[nH]c3ccccc23)nnc1-c1ccc(C(C)(C)C)cc1	.	-8%	-1%	3%	11%	?
O=C(NCc1ccc(F)cc1)c1ccc(N2CCc3ccccc32)c([N+](=O)[O-])c1	12	-21%	?	-3%	?	-4
COC(=O)C1(C(=O)OC)Cc2conc2[C@H]1c1ccccc1	.	1%	.	1%	2%	.
CC(C)Oc1ccc(CNC(=O)c2ccc3c(c2)nc2n3CCOC2)cc1	.	.	2%[46 µM]	.	.	.
CC(=O)c1cccc(NC(=O)CCn2nc(C)c(S(=O)(=O)N3CCCCC3)c2C)c1	.	.	17%[46 µM]	.	.	.
O=C(CN1CCCc2ccccc21)NCc1ccccc1Cl	4	.	0%	.	?	?
Cc1ccc(Cn2c(O)c(N=NC(=S)Nc3ccccc3F)c3cc(S(=O)(=O)N4CCOCC4)ccc32)cc1	.	.	13%[46 µM]	0%	?	.
CCNC(=O)CCS(=O)(=O)c1ccc2ccccc2c1	-3	32µM*	-7%	-3%	?	-16
N#CC(Cc1ccc(O)c(O)c1)C(=O)N1CCc2ccccc21 (stereo not given)	.	28µM*	?	-3%	8.9µM*	.
COc1ccccc1-c1cc(C(F)(F)F)nc(S(=O)(=O)CCCC(=O)O)n1	-5	?	?	0%	-3%	52
O=C1N=C(N2CCN(c3cccc4ccccc34)CC2)S/C1=C/c1cccs1	6	-6%	-1%	3%	-4%	47
O=C1c2cccnc2C(Nc2cccc(F)c2)N1Cc1ccco1 (stereo not given)	.	.	?	2%	-6%	.
CC1(C)CC(=O)C(N=Nc2c(Cl)cc(Cl)cc2Cl)=C(O)C1	1	-16%	-8%	-1%	2µM*	?
CCCS(=O)(=O)N1CC(=O)N(c2ccc(C)cc2C)C(C)(C(=O)NC2CCCCCC2)C1 (stereo not given)	.	.	-1%[46 µM]	.	.	.
CCCCOc1cccc(C(=O)NC(=S)Nc2cccc(NC(=O)c3ccccc3Cl)c2)c1	.	-11%	-10%	-1%	2µM*	-10
COC(=O)Cc1cc(=O)n(-c2nc3ccccc3[nH]2)[nH]1	-16	-5%	-13%	-3%	4%	-100*
CCOc1ccccc1OCCCOc1ccc([N+](=O)[O-])cc1Cl	11	-6%	?	1%	?	-11
CCOC(=O)N1CCN(C(=O)c2ccc(N3C(=O)CCC3=O)cc2)CC1	-7	-2%	-5%	0%	21%	-89*
Cc1csc(NC(=O)c2cc(C)oc2C)n1	2	18µM*	10%	?	-2%	-11
COc1ccc(N2CCN(C(=O)c3c(C)oc4ncn(CC(C)C)c(=O)c34)CC2)cc1	.	.	10%[46 µM]	.	.	.
O=C(CCn1nc(-c2ccccc2)c2ccccc2c1=O)NCC1CCCO1 (stereo not given)	-1	28µM*	?	1%	?	5
COc1ccc(S(=O)(=O)NC(CC(=O)NCCc2ccc(OC)c(OC)c2)c2ccco2)cc1 (stereo not given)	-3	-6%	-13%	-1%	13µM*	?
